# Data from PubChem BioAssay (NCATS).
# Records with an inconclusive call do not appear. Entries that show only a call come without a potency. Activity calls are given as the source filed them. Unless noted, calls come from the whole dose curve; as a rule, active = well fitted curve in the direction sought with a large enough effect; inconclusive = small, poorly fitted or top-dose-only effect, or another doubt; inactive = no such curve, though single readings can be large; an effect the other way counts as inactive or inconclusive.
# Legend:
# [1] = biological target: Glutathione peroxidase 1 (Homo sapiens) (UniProt P07203); assay: Primary qHTS Assay for Inhibitors of Recombinant Selenoprotein Glutathione Peroxidase 1 (GPX1) (AID 1845191); note: nearly all actives have a fitted effect of over 65% in size
# Procedure, shortened: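 Recombinant GPX1 (10 nM final) was preincubated with compound for 30 min at room temperature, then reacted with 1 mM GSH, 0.5 mM CHP, 0.5 mM NADPH and 100 nM glutathione reductase; NADPH fluorescence (340/450 nm) was read at 0 and 15 min.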
# [2] = biological target: Phospholipid hydroperoxide glutathione peroxidase GPX4 (Homo sapiens) (UniProt P36969); assay: Primary qHTS Assay for Inhibitors of Recombinant Selenoprotein Glutathione Peroxidase 4 (GPX4) (AID 1845192); note: nearly all actives have a fitted effect of over 65% in size
# Procedure, shortened: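 GR-coupled readout: 100 nM GR, 1 mM GSH, 0.5 mM NADPH; NADPH fluorescence (ex 340/em 450 nm) read at t=0 and after 15 min RT. GPX4 200 nM, preincubated 30 min with compound; substrate 0.5 mM CHP.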
# [3] = biological target: Luciferin 4-monooxygenase (Photinus pyralis) (UniProt P08659); assay: Primary firefly luciferase (FLuc) qHTS assay for identification of artifact compounds. (AID 1845220); details: outcome: dose series up to 54.1 µM; note: series mostly up to about 54 µM; nearly all actives have a fitted effect of over 60% in size
# Procedure, shortened: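 Reaction readout was CCD-imaged luminescence, taken 5 min after adding 10 nM purified firefly enzyme to compound-treated wells holding 10 uM luciferin and ATP in pH 7.6 buffer.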
# [4] = Primary fluorescence-based thiol-reactive (MSTI) qHTS assay for identification of artifact compounds. (AID 1845221);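 note: series mostly up to about 54 µM; thiol-reactive compounds lower the probe fluorescence signal; nearly all actives have a fitted effect of over 65% in size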
# Procedure, shortened: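 In PBS pH 7.4 with 2% DMSO, each compound met 4 uM MSTI for one hour at ambient temperature, shielded from light, before fluorescence detection.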
# [5] = Primary redox qHTS assay for identification of artifact compounds. (AID 1845223)
# Procedure, shortened: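 Amplex Red (25 uM) and HRP (250 mU/mL) in HBSS, with compounds for 15 min, then 250 uM DTT for 30 min, room temperature, dark. Fluorescence 525/598 nm read; normalized to DMSO and 10 uM DA3003; Hill fit.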
# [6] = qHTS drug screen for cell cycle checkpoint inhibitors in PARPi-resistant BRCA-mutant ovarian cancer cell lines. (AID 1963452; calls by dose curve); details: PEO1/OlaR viability, CellTiter-Glo luminescence, 96 h, stronger effect = lower value
# Procedure, shortened: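 PEO1, PEO4 and PEO1/OlaR ovarian cancer cells, 600 per well, exposed 96 h at 37C to a dilution series. Viability read by CellTiter-Glo luminescence, normalized to DMSO and empty wells; activity summarized as Z-AUC.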
# [7] = measured here: PEO1 parental Z-AUC
# Chain of Phospholipid hydroperoxide glutathione peroxidase GPX4 (Homo sapiens) (P36969 whole entry, looked up): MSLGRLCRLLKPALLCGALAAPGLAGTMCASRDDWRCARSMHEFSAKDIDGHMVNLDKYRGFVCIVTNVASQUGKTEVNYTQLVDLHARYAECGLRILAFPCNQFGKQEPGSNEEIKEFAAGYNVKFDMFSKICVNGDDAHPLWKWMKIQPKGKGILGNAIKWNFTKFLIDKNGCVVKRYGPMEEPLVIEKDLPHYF
# Chain of Glutathione peroxidase 1 (Homo sapiens) (P07203 whole entry, looked up): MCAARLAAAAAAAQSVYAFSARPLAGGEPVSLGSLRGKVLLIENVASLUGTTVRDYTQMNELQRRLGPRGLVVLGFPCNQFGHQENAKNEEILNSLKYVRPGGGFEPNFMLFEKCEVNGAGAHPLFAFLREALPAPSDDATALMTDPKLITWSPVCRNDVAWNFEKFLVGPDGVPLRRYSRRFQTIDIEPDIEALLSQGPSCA
structure (smiles),measurement,setting,value
CC1=C(/C=C/C(C)=C/C=C/C(C)=C/C=C/C=C(C)/C=C/C=C(C)/C=C/C2=C(C)C[C@@H](O)CC2(C)C)C(C)(C)C[C@H](O)C1,Potency,[1],inactive
same,Potency,[2],inactive
C[C@]12CCC(=O)C[C@@H]1CC[C@@H]1[C@@H]2CC[C@]2(C)C=CC[C@@H]12,Potency,[1],inactive
same,Potency,[2],inactive
O=C(O)Cc1cc(I)c(Oc2ccc(O)c(I)c2)c(I)c1,Potency,[1],inactive
same,Potency,[2],inactive
same,outcome,[3],inactive
same,outcome,[4],inactive
CN(C)c1ccc(C(=C2C=CC(=[N+](C)C)C=C2)c2c(O)c(S(=O)(=O)[O-])cc3cc(S(=O)(=O)O)ccc23)cc1,Potency,[1],inactive
same,Potency,[2],inactive
CCN(CC)CCOCCOC(=O)C(CC)(CC)c1ccccc1,Potency,[1],inactive
same,Potency,[2],inactive
same,outcome,[3],inactive
same,outcome,[4],inactive
same,outcome,[5],inactive
C=C1[C@H](CO)[C@@H](O)C[C@@H]1n1cnc2c(=O)[nH]c(N)nc21,Potency,[1],inactive
same,Potency,[2],inactive
same,outcome,[3],inactive
same,outcome,[4],inactive
same,outcome,[5],inactive
same,Z-AUC,[6],1.7 (inactive)
same,Z-AUC,[6]; [7],1.15
same,Z-AUC,[6]; measured here: PEO4 Z-AUC,1.37
CC(C)C[C@H](NC(=O)[C@@H](COC(C)(C)C)NC(=O)[C@H](Cc1ccc(O)cc1)NC(=O)[C@H](CO)NC(=O)[C@H](Cc1c[nH]c2ccccc12)NC(=O)[C@H](Cc1cnc[nH]1)NC(=O)[C@@H]1CCC(=O)N1)C(=O)N[C@@H](CCCN=C(N)N)C(=O)N1CCC[C@H]1C(=O)NNC(N)=O,Potency,[1],inactive
same,Potency,[2],inactive
CCCCC[C@H](O)/C=C/[C@H]1[C@H](O)CC(=O)[C@@H]1CCCCCCC(=O)O,Potency,[1],inactive
same,Potency,[2],inactive
same,Z-AUC,[6],-0.83 (inactive)
same,Z-AUC,[6]; [7],-0.667
same,Z-AUC,[6]; measured here: PEO4 Z-AUC,-0.531
CC(=O)Nc1ccc(NC(=S)NC(=O)c2ccc(C(C)(C)C)cc2)cc1,Potency,[1],inactive
same,Potency,[2],inactive
same,outcome,[3],inactive
same,outcome,[4],inactive
same,outcome,[5],inactive
COc1ccc(-c2noc(CC(=O)O)c2-c2ccc(OC)cc2)cc1,Potency,[1],inactive
same,Potency,[2],inactive
CNCC(O)c1ccc(OC(=O)C(C)(C)C)c(OC(=O)C(C)(C)C)c1 (centres undefined),Potency,[1],inactive
same,Potency,[2],inactive
